MBNL1 CUG block: blocks human MBNL1 binding to CUG repeat RNA; Q9NR56; TR-FRET MBNL1-His/biotin-(CUG)12 binding, 665/545 ratio; Potency, µM (top dose mostly 57.5 µM), usual class: inhibitors; 280,000 tested, 0.036% active; active = well fitted inhibition curve with a large enough effect in the signal ratio, with a control signal flat, not every such curve was filed as active; inconclusive = small, poorly fitted or top-dose-only effect, or effect the other way, or a change in a side signal; inactive = no such curve, though single readings can be large or run the other way; the % refers to the signal ratio
Target sequence (Q9NR56 whole entry, looked up): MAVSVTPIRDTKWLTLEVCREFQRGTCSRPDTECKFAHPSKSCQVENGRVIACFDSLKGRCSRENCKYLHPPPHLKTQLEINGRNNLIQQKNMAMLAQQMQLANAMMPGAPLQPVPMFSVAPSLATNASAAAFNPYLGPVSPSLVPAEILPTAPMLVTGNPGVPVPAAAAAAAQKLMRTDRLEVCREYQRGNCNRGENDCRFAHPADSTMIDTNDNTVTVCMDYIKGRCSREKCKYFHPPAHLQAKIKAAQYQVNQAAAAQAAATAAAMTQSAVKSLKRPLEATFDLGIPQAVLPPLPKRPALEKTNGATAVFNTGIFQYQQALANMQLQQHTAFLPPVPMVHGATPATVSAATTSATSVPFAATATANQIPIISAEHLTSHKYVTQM
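TR-FRET between His-tagged MBNL1 and biotin-(CUG)12 RNA, detected with Tb anti-His antibody (0.055 ng/ul) and streptavidin-XL665 (5 nM), 60 min at room temperature. Compounds titrated 92 nM to 58 uM; 665/545 nm ratio normalized to buffer and complex controls.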
Vif-A3F inh: blocks the Vif interaction with APOBEC3F; 390,000 tested, 0.2% active; Potency, µM (highest dose often 46.1 µM); HeLa A3F-eYFP + Vif (tagged APOBEC3F with the HIV-1 protein that degrades it), YFP fluorescence increase; also: nearly all actives have a fitted effect of over 65% in size
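HeLa cells stably expressing A3F-eYFP plus Vif, plated and incubated overnight at 37 deg C, then exposed to compounds overnight at 37 deg C. Blocked degradation read as raised yellow fluorescence (Ex 488/Em 500-530).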
CBFb RUNX1 block: CBF-beta/RUNX1 interaction disruption | Q01196+Q13951 | AlphaScreen CBFb-His/RUNX1-biotin binding, biochemical | Potency, µM (top dose mostly 59.8 µM), usual class: inhibitors | 230,000 tested, under 10 active | AID 1477
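Proteins preincubated together for 20 min at RT before compound addition; 15 min later, nickel and streptavidin beads were added and left 90 min prior to AlphaScreen measurement.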
TSG101-PTAP inh: blocks PTAP/TSG101 interaction to inhibit HIV-1 budding; Potency, µM (titrated, usually from 115 µM), usual class: inhibitors; Q99816; Fluorescence polarization, FITC-PTAP peptide / Tsg101 binding; 340,000 tested, under 10 active; active = well fitted inhibition curve with a large enough effect in the main read-out, with a control signal flat, not every such curve was filed as active; inconclusive = small, poorly fitted or top-dose-only effect, or effect the other way, or a change in a side signal; inactive = no such curve, though single readings can be large or run the other way
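Tsg101 binding domain (10 uM final) was mixed with compound and a FITC-labeled PTAP peptide (50 nM final) in HEPES pH 7.5 buffer with NaCl, Tween 20, EDTA and TCEP; fluorescence polarization was read after 20 min at r.t.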
Vif-APOBEC3G blk: Vif-A3G binding inhibition; Q9HC16; HeLa A3G-eYFP + Vif (tagged APOBEC3G with the HIV-1 protein that degrades it), YFP fluorescence, overnight; Potency, µM (titrated, usually from 46.1 µM), usual class: inhibitors; 410,000 tested, 0.076% active; also: nearly all actives have a fitted effect of over 60% in size
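Read-out is eYFP fluorescence (Ex 488/Em 500-530) from Vif-expressing HeLa A3G-eYFP cells; more signal means A3G escaped Vif-mediated degradation. Cells plated overnight, compound pinned in, incubated overnight at 37 deg C.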
Epigenetic reg: regulators of epigenetic silencing causing reporter derepression in mouse cells; murine LDR cells, GFP reporter derepression, 30 h; Potency, µM (top dose mostly 53.9 µM), most hits filed as activators; 280,000 tested, 0.2% active; AID 1865; also: nearly all actives have a fitted effect of over 60% in size
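Reporter derepression read as number of fluorescent GFP-positive objects, 20-120 um in size, counted by laser-scanning cytometer. Mouse LDR line with an epigenetically silenced CMV-GFP locus; compound incubation 30 h, 37 C.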
Of the large screens only hits and unclear results are named; the others gave an inactive call. Only some compounds are listed: those with a hit (about 0.37% of all), similar ones and a draw of the others. Unless noted, calls follow the shape of the dose curve; as a rule, active = well fitted curve in the direction sought with a large enough effect; inconclusive = small, poorly fitted or top-dose-only effect, or another doubt; inactive = no such curve, though single readings can be large; an effect the other way counts as inactive or inconclusive.

COc1cc(/C=C2\CC/C(=C\c3cc(OC)c(O)c(OC)c3)C2=O)cc(OC)c1O	CBFb RUNX1 block inconclusive, Epigenetic reg inconclusive (no result: MBNL1 CUG block)
Cc1ccc(-c2nc(=Nc3c(C)cc(C)cc3C)sn2-c2ccccc2)cc1	none (no result: MBNL1 CUG block, Vif-A3F inh, CBFb RUNX1 block, TSG101-PTAP inh, Epigenetic reg)
C/C(=N/Nc1ccc([N+](=O)[O-])cc1)c1ccc(C)cc1C	none
Cc1cccc(NC(=S)N/N=C/c2ccc([N+](=O)[O-])s2)c1	MBNL1 CUG block inconclusive, CBFb RUNX1 block inconclusive, Vif-APOBEC3G blk inconclusive
N#CC1=C(N)C(C#N)(C#N)[C@H](c2c(F)cccc2F)[C@H]2CC3(CC=C12)OCCO3	MBNL1 CUG block inconclusive, Vif-A3F inh 22.4µM, CBFb RUNX1 block inconclusive, Vif-APOBEC3G blk 12.6µM, Epigenetic reg inconclusive
O=C(C[N+]12CCCc3cccc(c31)CCC2)c1ccc2ccccc2c1	none (no result: MBNL1 CUG block, Vif-A3F inh, CBFb RUNX1 block, TSG101-PTAP inh, Epigenetic reg)
CN(C)c1ccc(/C=C2/C[N+](C)(C)C/C(=C/c3ccc(N(C)C)cc3)C2=O)cc1	Vif-A3F inh 10µM, Vif-APOBEC3G blk inconclusive (no result: MBNL1 CUG block, CBFb RUNX1 block, Epigenetic reg)
O=C(Nc1c(Cl)cc([N+](=O)[O-])cc1Cl)c1cc(Cl)cc(Cl)c1O	none (no result: MBNL1 CUG block, Vif-A3F inh, CBFb RUNX1 block, TSG101-PTAP inh, Epigenetic reg)
Cc1cccc(NC(=O)/C=C/c2ccc([N+](=O)[O-])s2)c1	MBNL1 CUG block inconclusive, Vif-A3F inh 7.08µM, Vif-APOBEC3G blk inconclusive, Epigenetic reg 7.08µM
CC(C)COc1ccc(CC(=O)NO)cc1	none (no result: MBNL1 CUG block, Vif-A3F inh, CBFb RUNX1 block, TSG101-PTAP inh, Epigenetic reg)
CCN(CC)C(=O)Cn1c(C)c(/C=C/c2cc[n+](C)cc2)c2ccccc21	MBNL1 CUG block inconclusive, Vif-A3F inh inconclusive, TSG101-PTAP inh inconclusive, Vif-APOBEC3G blk 7.94µM (no result: CBFb RUNX1 block, Epigenetic reg)
COc1ccc(CCC(=O)O)cc1	none (no result: MBNL1 CUG block, Vif-A3F inh, CBFb RUNX1 block, TSG101-PTAP inh, Epigenetic reg)
CCNC(=S)N/N=C(\C)c1ccc(N2CCOCC2)cc1	Vif-A3F inh 22µM
O=C(NCCc1ccccc1)[C@@H]1CC=C[C@@H]2CCN(C3CC3)C(=O)[C@@H]21	none (no result: MBNL1 CUG block, Vif-A3F inh, CBFb RUNX1 block, TSG101-PTAP inh, Epigenetic reg)
Cc1[nH]c2ccccc2c1/C=N/Nc1ccc([N+](=O)[O-])cc1	MBNL1 CUG block inconclusive, Vif-A3F inh 10µM, Vif-APOBEC3G blk 10µM
O=C(C[n+]1ccccc1Br)c1ccc(-c2ccccc2)cc1	none (no result: MBNL1 CUG block, Vif-A3F inh, CBFb RUNX1 block, TSG101-PTAP inh, Epigenetic reg)
CCOC(=O)CC1C(=O)NCCN1c1nc2ccc(C)cn2c(=O)c1/C=C1\SC(=S)N(C(C)CC)C1=O (stereo not given)	none (no result: Vif-A3F inh, TSG101-PTAP inh, Vif-APOBEC3G blk)
Cc1ccc(NC(=O)/C=C/c2ccc([N+](=O)[O-])s2)cc1	Vif-A3F inh 7.9µM, Vif-APOBEC3G blk 3.2µM, Epigenetic reg 8.9µM (no result: MBNL1 CUG block)
CN(C)c1ccc(NC2=C([N+](=O)[O-])CS(=O)(=O)C2)cc1	MBNL1 CUG block inconclusive, Epigenetic reg 15.8µM
COc1ccc(C(=O)c2sc3nc(-c4ccccc4)ccc3c2N)cc1OC	CBFb RUNX1 block inconclusive, Vif-APOBEC3G blk inconclusive, Epigenetic reg inconclusive
CO[C@H]1/C=C\O[C@@]2(C)Oc3c(C)c(O)c4c(O)c(c(C=NN5CCN(C6CCCC6)CC5)c(O)c4c3C2=O)NC(=O)C(C)=CC=C[C@H](C)[C@H](O)[C@@H](C)[C@@H](O)[C@@H](C)[C@H](OC(C)=O)[C@H]1C	none (no result: MBNL1 CUG block, Vif-A3F inh, CBFb RUNX1 block, TSG101-PTAP inh, Epigenetic reg)
CN1C2C=C3C(C#N)=C(N)C(C#N)(C#N)[C@H](c4c(F)cccc4F)[C@H]3C1CC2 (stereo not given in full)	none
COc1ccc2[nH]cc(/C=C/c3cc[n+](C)cc3)c2c1	MBNL1 CUG block inconclusive, Vif-A3F inh 12.6µM, TSG101-PTAP inh inconclusive, Vif-APOBEC3G blk 11.2µM (no result: CBFb RUNX1 block, Epigenetic reg)
Cn1cccc1/C=C1\SC(=Nc2ccccc2)NC1=O	Vif-APOBEC3G blk inconclusive (no result: MBNL1 CUG block)
CC(C)(C)n1ncc2c(=O)n(Cc3ccc(Cl)c(OC(F)(F)F)c3)cnc21	none (no result: MBNL1 CUG block, Vif-A3F inh, CBFb RUNX1 block, TSG101-PTAP inh, Epigenetic reg)
COc1ccc2nc3c(nc2c1)C(=O)c1ccccc1-3	none (no result: MBNL1 CUG block, Vif-A3F inh, CBFb RUNX1 block, TSG101-PTAP inh, Vif-APOBEC3G blk)
CCN(CC)c1nc(C)c(C(=S)Nc2cc([N+](=O)[O-])ccc2Cl)s1	Vif-A3F inh 11.2µM
COc1cccc(-c2ccc3c(N)c(C(=O)c4ccc(Br)cc4)sc3n2)c1	Vif-A3F inh 7.9µM, Vif-APOBEC3G blk inconclusive, Epigenetic reg inconclusive (no result: MBNL1 CUG block, CBFb RUNX1 block, TSG101-PTAP inh)
O=c1[nH]c(=S)c2[nH]cnc2[nH]1	none (no result: MBNL1 CUG block, Vif-A3F inh, CBFb RUNX1 block, TSG101-PTAP inh, Epigenetic reg)
Cc1ccc(N=C2NC(=O)/C(=C/c3cn(C)c4ccccc34)S2)cc1C	Vif-A3F inh inconclusive, TSG101-PTAP inh inconclusive, Vif-APOBEC3G blk 8.91µM (no result: MBNL1 CUG block)
Cc1ccc(-c2cn3nc(-c4ccccc4)c(-c4ccccc4)nc3n2)cc1	Vif-A3F inh 4.5µM, TSG101-PTAP inh inconclusive
Cn1c(=O)c(NC2CCCCC2)c2c3c(cccc31)C(=O)c1ccccc1-2	CBFb RUNX1 block inconclusive, TSG101-PTAP inh inconclusive, Vif-APOBEC3G blk inconclusive, Epigenetic reg 0.13µM

Screens: PubChem BioAssay, National Center for Advancing Translational Sciences (NCATS)
